# Test results published in PubChem BioAssay AID588689 (Southern Research Specialized Biocontainment Screening …, 2011).
# Hit rate of the full screen: of about 340,000 compounds, about 1,000 (0.29%) were called active. Rule as the data show it: inconclusive = inhibition above about 29% without an active follow-up result; inactive = below that. Only a sample is shown. Results with a measured potency or affinity are listed apart.
# Target: Genome polyprotein (Dengue virus type 2 (strain 16681-PDK53)) (UniProt P29991)
# Experiment: flavivirus cap methylation enzyme inhibition – biochemical, confirmation dose response, primary screen (AID 588689)
# Settings: Dengue-2 NS5 methyltransferase capping enzyme assay, at 25 µM, stronger effect = higher value
# [1] = measured here: pilot screen replicate inhibition
Compound,inhibition,inhibition [1] [%]
Cc1ccccc1Cn1c(CN2CCN(C(=O)c3ccco3)CC2)nc2c1c(=O)n(C)c(=O)n2C,-5.56% (inactive),–
CCc1ccc(NS(=O)(=O)c2ccc3oc(=O)ccc3c2)cc1,1.32% (inactive),1.83
O=C(NCc1ccccc1)c1cccc(S(=O)(=O)NCc2ccccc2)c1,-6.73% (inactive),–
O=C(Nc1ccc(C(F)(F)F)cc1)C1CCCCN1S(=O)(=O)c1ccccc1 (centres undefined),-9.59% (inactive),–
COc1ccc(-n2nc(C(=O)NCC(=O)N(C)Cc3ccccc3)c3ccccc3c2=O)cc1,-2.44% (inactive),–
O=C1C(Cl)=C(N2CCCCC2)C(=O)N1c1ccccc1Cl,16.1% (inactive),–
O=C1C(Cl)=C(N2CCCCCC2)C(=O)N1c1ccccc1Cl,8.59% (inactive),–
Cc1ccccc1N1C(=O)C(Cl)=C(N2CCN(c3ccccc3)CC2)C1=O,-3.27% (inactive),–
Cc1ccccc1N1C(=O)C(Cl)=C(N2CCCCCC2)C1=O,-0.78% (inactive),–
CCc1ccccc1N1C(=O)c2cccc3c(N4CCOCC4)c([N+](=O)[O-])cc(c23)C1=O,-4.86% (inactive),–
CC1=CC(C)(C)C(C(=O)O)C(C(=O)O)C1 (centres undefined),-2.42% (inactive),–
CCOC(=O)/C(C#N)=C1/C=C(C)c2ccccc2N1,-9.35% (inactive),–
O=C(O)COc1ccc2c(c1)O/C(=C\c1cccs1)C2=O,-8.5% (inactive),–
O=C(CSc1nncn1-c1ccccc1)N1CCCC1,-4.17% (inactive),–
CCc1ccc(NC(=O)C2CCCN(S(=O)(=O)c3ccc4c(c3)CCCN4C(C)=O)C2)cc1 (centres undefined),2.65% (inactive),–
CC(C)C(O)P(=O)(OCc1ccccc1)c1ccc(N(C)C)cc1 (centres undefined),1.35% (inactive),-3.66
CCOC(=O)C1CCCN1C(=O)c1ccc(OC)c(Br)c1 (centres undefined),0% (inactive),–
Cc1[nH]c2ccc(Br)cc2c(=S)c1C/C=C/Cl,0% (inactive),–
CC(=O)c1coc2c1cc(O)c1ccccc12,-0.78% (inactive),–
CC(=O)c1c(C)oc2c1cc(O)c1ccccc12,-5.41% (inactive),–
CCN(C(=O)CCN1C(=O)c2ccccc2S1(=O)=O)c1ccccc1,-2.22% (inactive),–
COc1ccc(C(=O)N2CCOC2CNC(=O)C(=O)NCc2ccc(C)cc2)cc1 (centres undefined),1.73% (inactive),–
CSc1nc(-c2ccccc2)nc(NC(=O)C(C)C)c1C(C)=O,-10.3% (inactive),–

Compound,inhibition,inhibition [1] [%]
O=C(NC1CC2CCCC(C1)N2S(=O)(=O)c1ccccc1)c1ccco1 (centres undefined),1.41% (inactive),–
CSCC[C@H](NC(=O)c1cccs1)c1nnc2ccccn12,5.35% (inactive),–
CC(=O)c1c(C)oc2c1cc(NS(=O)(=O)c1ccc(C(=O)O)cc1)c1ccccc12,15.7% (inactive),–
CCOC(=O)c1c(C)oc2ccc(NS(=O)(=O)c3ccc(C(=O)O)cc3)cc12,4.37% (inactive),–
COc1ccc(S(=O)(=O)Nc2cc3c(C(C)=O)c(C)oc3c3ccccc23)cc1,-1.56% (inactive),–
Cc1oc2c(cc(NS(=O)(=O)c3ccc(F)cc3)c3ccccc32)c1C(=O)O,11.6% (inactive),–
O=C(Cn1cnc2ccccc2c1=O)NCC(=O)N1CCN(Cc2ccc3c(c2)OCO3)CC1,-2.08% (inactive),–
Cc1cccc(NC(=O)Nc2cnccn2)c1,-2.65% (inactive),–
Cn1c(=O)c2c(ncn2CCC(=O)N/N=C/c2cccnc2)n(C)c1=O,0.78% (inactive),–
CN1C(=O)N(c2ccc(Cl)cc2)C(C)(O)CC1(C)C (centres undefined),-7.17% (inactive),–
COc1cc2cccc(OC)c(=O)c2c(O)c1OC,-2.72% (inactive),–
Oc1cccc2cc3cccc(O)c3c(O)c12,-2.2% (inactive),–
O=C(COC(=O)CCC(=O)c1cccs1)NCCc1ccccc1,10.1% (inactive),–
Cc1cccc(NC(=O)c2cccc(NC(=O)c3ccco3)c2)c1,-3.49% (inactive),–
O=c1c2c(C(F)(F)F)cc(C(F)(F)F)nc2[nH]n1-c1ccccc1,12% (inactive),–
Cc1cc(-c2ccccc2)nc2[nH]n(-c3ccccc3)c(=O)c12,14.4% (inactive),–
COC(C(=O)Nc1ccccc1C(=O)N1CCOCC1)c1ccccc1 (centres undefined),-4.55% (inactive),–
CN1C(=O)C(C)(C)c2cc(S(=O)(=O)NCc3ccc(Cl)cc3)ccc21,0% (inactive),–
O=C(O)/C(=C\c1ccccc1)c1ccccc1,-3.95% (inactive),–
O=C(O)c1cc(=O)c2c(Cl)cc(Cl)cc2[nH]1,-1.47% (inactive),–
COc1ccc(C(=O)Nc2ccc3nc(N4CCOCC4)sc3c2)cc1OC,-1.84% (inactive),–
c1csc(-c2cc(N3CCCCC3)c3ccccc3n2)c1,-2.61% (inactive),–
O=c1c2ccccc2nc(/C=C/c2ccc([N+](=O)[O-])cc2)n1CCCO,-2.58% (inactive),–

Compound,inhibition,inhibition [1] [%]
Cc1cnc(=O)[nH]c1SCc1ccc([N+](=O)[O-])cc1,9.19% (inactive),–
CCOC(=O)N1CCC(NC(=O)c2cc3sccc3n2CC)CC1,-4.86% (inactive),–
Cc1cccc(N/N=C/c2ccccc2O)c1,-8.43% (inactive),–
Oc1ccc(/C=N/NC(=S)Nc2cccnc2)c(O)c1,-3.64% (inactive),–
Oc1c(Br)cc(Br)cc1/C=N/Nc1ccc(Cl)nn1,7.11% (inactive),–
Oc1cccc(/C=N/NC(=S)Nc2cccnc2)c1O,-2.88% (inactive),–
Oc1ccc(/C=N/Nc2ccc(Cl)nn2)cc1O,2.61% (inactive),–
CCN(CC)c1ccc(/C=N/Nc2cccc(C)c2)c(O)c1,7.27% (inactive),–
COc1ccc(CCC(=O)N2CCN(C3CCCCC3)CC2)cc1,-7.21% (inactive),–
CC(=O)N1CCN(Cc2nc3cc(NC(=O)c4ccccc4C)ccc3n2C)CC1,-0.69% (inactive),–
Cc1cc2ncn(C3CC(O)C(CO)O3)c2cc1C (centres undefined),2.33% (inactive),–
COc1ccc(-c2nn(-c3ccccc3)cc2/C=N/NC(=O)c2cccc(S(=O)(=O)Nc3ccccc3OC)c2)cc1,-3.64% (inactive),–
C=CCc1cccc2cc(C(=O)N3CCN(C(=O)c4ccccc4)CC3)c(=O)oc12,-4.98% (inactive),–
C[C@@H]1CN([C@@H](C)CO)S(=O)(=O)c2ccc(Br)cc2O[C@H]1CN(C)C(=O)c1ccncc1,-4.96% (inactive),–
CC(C)CN(CC(C)C)c1ccc(/C=N/n2cnnc2)cc1[N+](=O)[O-],-1.82% (inactive),–
O=C1c2ccccc2C(=O)N1/N=C/c1ccc(Oc2ccc([N+](=O)[O-])cn2)cc1,-2.91% (inactive),–
O=C1NC(=S)N/C1=C\c1cccc([N+](=O)[O-])c1,2.76% (inactive),–
CN(C)c1ccc(/C=N/NC(N)=S)cc1[N+](=O)[O-],-11.3% (inactive),–
O=C(c1ccc(N2CCOCC2)c([N+](=O)[O-])c1)N1CCN(c2ccccc2)CC1,-9.43% (inactive),–
Cc1ccc(/C=C2\NC(=S)NC2=O)cc1[N+](=O)[O-],3.12% (inactive),–
O=C1NC(=O)/C(=C\c2ccc(Oc3ccc([N+](=O)[O-])cn3)cc2)S1,10.2% (inactive),–
COc1ccc(N2CCN(C(=O)c3ccccc3)CC2)c([N+](=O)[O-])c1,0% (inactive),–
COc1ccc(NC(=O)C2CCCN(C(=O)c3ccc(Cl)cc3)C2)cc1S(=O)(=O)N(C)C (centres undefined),-6.34% (inactive),–

Compound,inhibition,inhibition [1] [%]
CCOc1ccc(NC(=O)c2ccc3c(c2)N(Cc2ccc(F)cc2)C(=O)CS3=O)cc1 (centres undefined),-7.95% (inactive),–
COCCN(C(=S)Nc1ccc(Cl)cc1OC)C1CCN(C(C)=O)CC1,-5.17% (inactive),–
Cc1cc2c(cc1S(=O)(=O)N1CCOCC1)NC(=O)CO2,-0.83% (inactive),–
COc1ccc(S(=O)(=O)NCC2CCCO2)cc1NC(=O)c1ccc(Cl)cc1 (centres undefined),-0.72% (inactive),–
C[C@@H]1CN([C@H](C)CO)C(=O)c2cc(NS(=O)(=O)c3cn(C)cn3)ccc2O[C@H]1CN(C)C(=O)Nc1ccccc1,-1.59% (inactive),–
Cc1ccc(C(=O)NC(=S)Nc2ccc(N3CCOCC3)cc2)c(C)c1,-1.43% (inactive),–
COc1cccc(N(C(=O)c2snc(C(N)=O)c2N)C(C(=O)NCC2CCCO2)c2ccc(F)cc2)c1 (centres undefined),-6.68% (inactive),–
CN(C)c1ccc(/C=N/N=C(N)N)cc1[N+](=O)[O-],-2.95% (inactive),–
CN(C)c1ccc(/C=C/C(=O)c2ccccc2)cc1[N+](=O)[O-],7.8% (inactive),–
COc1ccc(C=O)cc1OS(=O)(=O)c1ccccc1[N+](=O)[O-],11% (inactive),–
COc1cc(C=O)ccc1OS(=O)(=O)c1ccccc1[N+](=O)[O-],-9.17% (inactive),–
O=C1Nc2ccccc2/C1=C/c1ccc([N+](=O)[O-])cc1,-15.7% (inactive),–
O=C1NC(=O)c2cc(Oc3ccc([N+](=O)[O-])cc3)ccc21,0.39% (inactive),–
CC(C)(C)NC(=O)CN(C(=O)C1CSC(=O)C1)c1ccccc1F (centres undefined),-7.12% (inactive),–
O=C(O)c1ccc(NC(=O)c2cccc(C(=O)Nc3ccc(C(=O)O)cc3)n2)cc1,-1.63% (inactive),–
Cc1ncn(-c2ccccc2)c1-c1ccccc1,0% (inactive),–
CCN(CC)S(=O)(=O)c1ccc(OC)c(NS(=O)(=O)c2cccc(C(=O)O)c2)c1,7.95% (inactive),–
CC(=O)n1cc(/C=C2/N=C(c3ccccc3)OC2=O)c2ccccc21,19.9% (inactive),–
CC(=O)n1cc(CO)c2ccccc21,-0.72% (inactive),–
COC(=O)Cn1cc(C(=O)OC)c2ccccc21,-2.39% (inactive),–
CN=C1S/C(=C\c2cn(CC(=O)OC)c3ccccc23)C(=O)N1C,-17.1% (inactive),–
COc1ccc(/C=N/NC(=O)c2ccc(O)cc2O)cc1CSc1ccccn1,2.91% (inactive),–
CCOC(=O)c1c(NC(=O)CSc2nnnn2C)sc(C)c1C,-3.98% (inactive),–
